Reference: PubChem BioAssay (Tox21)
Several values for one entry are separate records, joined by “and”; a condition that tells them apart may be missing. Equal values may be shown once. Inconclusive results are not listed. Activity calls are given as the source filed them. Unless noted, calls come from the whole dose curve.

What was measured:
[1] = biological target: Aryl hydrocarbon receptor (Homo sapiens) (UniProt P35869); assay: qHTS assay to identify small molecule that activate the aryl hydrocarbon receptor (AhR) signaling pathway (AID 743085; active = well fitted curve in the direction sought with a large enough effect in the repeat runs; an effect the other way counts as inactive or inconclusive;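 note: HG2L7.5c1 human HepG2 liver cells with stably integrated DRE-driven firefly reporter; nearly all actives have a fitted effect of over 15% in size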)
In short: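 Reporter assay in engineered HepG2 line HG2L7.5c1, whose plasmid carries twenty dioxin responsive elements upstream of firefly luciferase. Treatment lasted 24 h at 37C; ONE-Glo luminescence gauged induction.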

[2] = qHTS assay to identify small molecule antagonists of the retinoic acid receptor (RAR) signaling pathway (AID 1159552; active = well fitted curve in the direction sought with a large enough effect in the repeat runs; an effect the other way counts as inactive or inconclusive; note: nearly all actives have a fitted effect of over 50% in size; note: potency is the fitted concentration of half-maximal effect)
In short: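 Overnight-plated C3RL4 reporter cells get compound, then retinol to 1 uM final; plates sit 6 hr at 37 C, 5% CO2. A luciferase reagent is added and light output recorded after 30 min at room temperature.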

[3] = qHTS assay to identify small molecule antagonists of the estrogen related receptor (ERR) signaling pathway - cell viability counter screen (AID 1224818; active = well fitted curve in the direction sought with a large enough effect in the repeat runs; an effect the other way counts as inactive or inconclusive;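 note: viability measured after 17.5 h of compound exposure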)
In short: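 After a 6 h pre-incubation, ERR cells were dosed by pin tool with compounds, positive/negative controls or DMSO alone. Following 17.5 h at 37 C and 30 min with CellTiter-Fluor, fluorescence was recorded.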

[4] = qHTS assay to identify small molecule antagonists of the estrogen related receptor (ERR) signaling pathway (AID 1224819; active = well fitted curve in the direction sought with a large enough effect in the repeat runs; an effect the other way counts as inactive or inconclusive;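 note: luminescence from an ERR-driven luciferase reporter measured with One-Glo reagent; nearly all actives have a fitted effect of over 50% in size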)
In short: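 Luminescence readout (One-Glo, 30 min, RT) of ERR cell line after 18 h compound exposure at 37 C; cells seeded 2,000/well, pre-incubated 6 h, compounds pinned from DMSO stocks.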

[5] = qHTS assay to identify small molecule agonists of the estrogen related receptor (ERR) signaling pathway (AID 1224820; active = well fitted curve in the direction sought with a large enough effect in the repeat runs; an effect the other way counts as inactive or inconclusive)
In short: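 ERR reporter cell line (from NTP), 2,000 cells/well, incubated 6 h before compound addition, then 18 h at 37 C. Luminescence measured 30 min after One-Glo reagent at room temperature.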

[6] = system: estrogen-related receptor alpha (ERRalpha) with PGC-1alpha coactivator, human; assay: qHTS assay to identify small molecule antagonists of the estrogen related receptor signaling pathway with the pleiotropic PPARgamma coactivator (PGC) (AID 1224821);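 note: lower luminescence signal means antagonism of PGC/ERR signalling; nearly all actives have a fitted effect of over 50% in size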
In short: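 PGC/ERR reporter cell line, plated 6 h before compound addition, then exposed 18 h at 37 °C. Luciferase activity read by luminescence 30 min after One-Glo addition; decrease indicates antagonism.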

[7] = qHTS assay to identify small molecule antagonists of the estrogen related receptor signaling pathway with the pleiotropic PPARgamma coactivator (PGC) cell viability counter screen (AID 1224822; active = well fitted curve in the direction sought with a large enough effect in the repeat runs; an effect the other way counts as inactive or inconclusive;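 note: viability read after 17.5 h compound exposure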)
In short: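 PGC/ERR cells were plated at 2,000 per well and allowed 6 h to settle before compound addition. Following 17.5 h at 37 C, CellTiter-Fluor reagent was added and fluorescence was read 30 min later.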

[8] = qHTS assay to identify small molecule agonists of the estrogen related receptor signaling pathway with the pleiotropic PPARgamma coactivator (PGC) (AID 1224823; active = well fitted curve in the direction sought with a large enough effect in the repeat runs; an effect the other way counts as inactive or inconclusive)
In short: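 PGC/ERR reporter cells seeded 6 h, then exposed to compounds (23 nL in DMSO) for 18 h at 37 C. One-Glo luciferase luminescence read after 30 min at room temperature.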

[9] = qHTS assay to identify small molecule agonists of the estrogen related receptor (ERR) signaling pathway from Tox21 library (AID 1224849); details: ERR reporter cell line, ONE-Glo luciferase, 18 h; at 92.4 µM (top of the series) unless noted; note: nearly all actives have a fitted effect of over 15% in size
In short: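 Screening used an NTP-provided ERR luciferase cell line. Compounds in DMSO were added 6 h after seeding and left 18 h at 37 C before a 30 min ONE-Glo step and luminescence reading.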

[10] = A CellTox Green Cytotoxicity Assay to monitor cytotoxicity in HepG2 cells - 0 hour (AID 1224882; active = well fitted curve in the direction sought with a large enough effect in the repeat runs; an effect the other way counts as inactive or inconclusive; note: nearly all actives have a fitted effect of over 35% in size)
In short: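 Using 1536-well format, dye-containing HepG2 suspension was seeded, allowed 5 h at 37 C/5% CO2, dosed by pintool with compounds, positive and negative controls, and imaged for fluorescence across 40 h.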

[11] = qHTS assay to identify small molecule HDAC inhibitors (AID 1259364; active = well fitted curve in the direction sought with a large enough effect in the repeat runs; an effect the other way counts as inactive or inconclusive;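 note: wild-type HCT-116 cells with endogenous class I/II HDAC activity; top concentration of the series differs between compounds; nearly all actives have a fitted effect of over 45% in size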)
In short: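 Read-out: luminescence of HDAC-Glo I/II reagent, 30 min RT, reflecting class I/II deacetylase activity in whole HCT-116 cells pre-exposed 2 h to DMSO-dissolved compounds.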

[12] = qHTS assay to identify small molecule agonists of the sonic hedgehog signaling (Shh) pathway (AID 1259368);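 note: NIH/3T3-derived 3T3Gli1-Luc cells carrying a stable Gli1-driven firefly luciferase reporter; nearly all actives have a fitted effect of over 15% in size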
In short: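 A Gli1 transcriptional response element controlled firefly luciferase in 3T3Gli1-Luc cells. Compounds and a positive control were added 4 hr after plating, and cells were incubated a further 24 hr at 37 C before luminescence detection.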

[13] = Caspase-3/7 induction in HepG2 cells by small molecules, qHTS assay (AID 1346978; active = well fitted curve in the direction sought with a large enough effect in the repeat runs; an effect the other way counts as inactive or inconclusive; note: nearly all actives have a fitted effect of over 15% in size)
In short: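 Wild-type HepG2 cells, 2,000/well, settled 5 hr at 37 C and 5% CO2, then compound-treated for 17 hr; caspase-3/7 activity read by luminescent Caspase-Glo 3/7 after 30 min at room temperature.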

[14] = Caspase-3/7 induction in CHO-K1 cells by small molecules, qHTS assay (AID 1346980; active = well fitted curve in the direction sought with a large enough effect in the repeat runs; an effect the other way counts as inactive or inconclusive; note: nearly all actives have a fitted effect of over 15% in size)
In short: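 Wild-type CHO-K1 cells exposed to compounds for 17hr at 37 C, 5% CO2. Caspase-3/7 activity then measured by Caspase-Glo 3/7 luminescence after 30min at room temperature.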

[15] = biological target: Acetylcholinesterase (Homo sapiens) (UniProt P22303); assay: Acetylcholinesterase (AChE) small molecule antagonists: colormetric cell-based qHTS assay (AID 1347395); note: nearly all actives have a fitted effect of over 30% in size
In short: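 Quantitative HTS in attached SH-SY5Y cells: 30 min compound exposure, then 90 min with acetylthiocholine and DTNB at 37 C; colour from thiocholine reports AChE activity.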

[16] = biological target: Acetylcholinesterase (Homo sapiens) (UniProt P22303); assay: Acetylcholinesterase (AChE) small molecule antagonists: enzyme-based qHTS assay (AID 1347397); details: Potency: AChE enzyme activity inhibition; outcome: AChE enzyme activity inhibition; note: nearly all actives have a fitted effect of over 55% in size
In short: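 Recombinant human AChE (50 mU/mL) preincubated with compound 30 min at room temperature; acetylthiocholine plus DTNB then added, and thiocholine formation read colorimetrically after 10 min at room temperature. DMSO served as vehicle control.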

[17] = biological target: Acetylcholinesterase (Homo sapiens) (UniProt P22303); assay: Acetylcholinesterase (AChE) small molecule antagonists: fluorescence cell-based qHTS assay (AID 1347398); details: Potency: AChE activity; outcome: AChE activity; note: nearly all actives have a fitted effect of over 50% in size
In short: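 SH-SY5Y cells (2000/well), attached overnight, incubated with compound 30 min at 37 C. Acetylthiocholine plus Thiolite Green then added for 40 min at room temperature. Thiocholine fluorescence (Ex/Em 490/520 nm) reports cellular AChE activity.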

[18] = biological target: Acetylcholinesterase (Homo sapiens) (UniProt P22303); assay: Acetylcholinesterase (AChE) small molecule antagonists: enzyme-based qHTS assay with human liver microsomes (AID 1347399); details: Potency: qHTS inhibition; outcome: qHTS inhibition; note: nearly all actives have a fitted effect of over 60% in size; note: potency is the fitted concentration of half-maximal effect
In short: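 Recombinant human AChE (50 mU/mL in the enzyme mix) and human liver microsomes (0.25 mg/mL final) were preincubated with compound and NADPH (0.25 mg/mL final) for 30 min at 37 C. Acetylthiocholine/DTNB was then added; thiocholine was read colorimetrically after 10 min at room temperature.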

[19] = biological target: Aromatase (Homo sapiens) (UniProt P11511); assay: qHTS assay to identify aromatase inhibitors (AID 743083; active = well fitted curve in the direction sought with a large enough effect in the repeat runs; an effect the other way counts as inactive or inconclusive; note: nearly all actives have a fitted effect of over 55% in size; note: potency is the fitted concentration of half-maximal effect)
[20] = qHTS assay to identify small molecule agonists of H2AX (AID 1224845; active = well fitted activation curve with a large enough effect in the signal ratio in the repeat runs, not every such curve was filed as active; the % refers to the signal ratio; note: potency is the fitted concentration of half-maximal effect)
In short: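 Wild-type CHO-K1 cells, plated overnight, exposed 3hr at 37C to 15 concentrations (0.76% DMSO final). Lysed, then HTRF anti-pH2AX (S139) cryptate and anti-H2AX-d2 antibodies, 24 hr room temperature; 665/620 nm emission read.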
% is set by controls: 0 for no effect and ±100 for the full control effect.

Aromatase (Homo sapiens), sequence (P11511 whole entry, looked up): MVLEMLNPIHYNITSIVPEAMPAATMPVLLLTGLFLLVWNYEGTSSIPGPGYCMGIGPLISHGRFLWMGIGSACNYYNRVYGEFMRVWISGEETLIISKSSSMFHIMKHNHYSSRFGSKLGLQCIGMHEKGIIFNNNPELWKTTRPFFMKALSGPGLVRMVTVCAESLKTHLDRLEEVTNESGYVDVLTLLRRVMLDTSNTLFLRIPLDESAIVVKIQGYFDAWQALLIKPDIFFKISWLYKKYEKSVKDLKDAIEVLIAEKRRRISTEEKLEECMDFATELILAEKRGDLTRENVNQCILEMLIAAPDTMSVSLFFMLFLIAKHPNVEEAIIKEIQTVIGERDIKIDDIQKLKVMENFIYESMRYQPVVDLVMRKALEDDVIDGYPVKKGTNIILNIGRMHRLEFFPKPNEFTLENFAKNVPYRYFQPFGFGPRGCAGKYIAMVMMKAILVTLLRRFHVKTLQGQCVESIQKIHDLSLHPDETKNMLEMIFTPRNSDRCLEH
Aryl hydrocarbon receptor (Homo sapiens), sequence (P35869 whole entry, looked up): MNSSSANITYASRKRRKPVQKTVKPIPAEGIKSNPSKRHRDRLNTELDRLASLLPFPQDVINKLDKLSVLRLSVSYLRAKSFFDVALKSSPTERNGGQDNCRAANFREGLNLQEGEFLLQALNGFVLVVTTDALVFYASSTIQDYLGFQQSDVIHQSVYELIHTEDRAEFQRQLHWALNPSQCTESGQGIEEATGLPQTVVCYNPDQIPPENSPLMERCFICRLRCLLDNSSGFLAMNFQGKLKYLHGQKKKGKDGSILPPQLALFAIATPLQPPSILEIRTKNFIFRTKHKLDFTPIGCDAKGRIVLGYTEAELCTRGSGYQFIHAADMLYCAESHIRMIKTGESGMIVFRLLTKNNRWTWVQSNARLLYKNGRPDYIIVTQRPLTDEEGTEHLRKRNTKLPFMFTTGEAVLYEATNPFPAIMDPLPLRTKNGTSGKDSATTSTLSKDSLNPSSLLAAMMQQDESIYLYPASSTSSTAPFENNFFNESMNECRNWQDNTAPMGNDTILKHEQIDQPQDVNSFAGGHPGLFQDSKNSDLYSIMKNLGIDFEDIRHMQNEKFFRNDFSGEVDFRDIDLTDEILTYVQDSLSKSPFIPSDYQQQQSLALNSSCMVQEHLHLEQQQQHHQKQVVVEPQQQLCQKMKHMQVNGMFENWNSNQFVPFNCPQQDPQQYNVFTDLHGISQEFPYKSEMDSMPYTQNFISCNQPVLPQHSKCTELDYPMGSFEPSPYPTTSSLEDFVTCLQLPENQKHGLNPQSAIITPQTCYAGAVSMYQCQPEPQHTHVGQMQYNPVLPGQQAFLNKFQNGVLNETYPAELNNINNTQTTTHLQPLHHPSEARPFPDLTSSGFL
Acetylcholinesterase (Homo sapiens), sequence (P22303 whole entry, looked up): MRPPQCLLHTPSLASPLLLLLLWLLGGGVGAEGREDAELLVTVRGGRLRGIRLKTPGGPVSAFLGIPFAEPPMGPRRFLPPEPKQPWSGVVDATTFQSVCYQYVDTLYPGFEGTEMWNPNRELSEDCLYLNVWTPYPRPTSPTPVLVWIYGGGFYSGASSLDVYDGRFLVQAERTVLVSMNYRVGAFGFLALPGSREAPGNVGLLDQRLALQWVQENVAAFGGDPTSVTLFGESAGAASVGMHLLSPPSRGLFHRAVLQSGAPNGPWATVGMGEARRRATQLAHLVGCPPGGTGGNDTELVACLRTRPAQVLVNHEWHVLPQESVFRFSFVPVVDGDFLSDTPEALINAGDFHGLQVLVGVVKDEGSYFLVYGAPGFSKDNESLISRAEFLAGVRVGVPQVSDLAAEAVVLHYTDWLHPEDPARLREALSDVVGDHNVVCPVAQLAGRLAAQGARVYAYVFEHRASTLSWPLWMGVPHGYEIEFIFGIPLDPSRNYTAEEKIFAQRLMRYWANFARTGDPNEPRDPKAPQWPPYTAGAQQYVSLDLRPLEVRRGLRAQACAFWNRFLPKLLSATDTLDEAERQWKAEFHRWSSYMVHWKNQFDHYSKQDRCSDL

O=[N+]([O-])c1c(Cl)c(Cl)cc(Cl)c1Cl
inactive: Potency [1] | Potency [2] | Potency [3] | Potency [4] | Potency [5] | Potency [6] | Potency [7] | Potency [8] | activity change, positive = activation [9] 0.621% | Potency [10] | outcome [11] | outcome [12] | Potency [13] | outcome [14] | Potency [15] | Potency [16] | Potency [17] | Potency [18]

CCC(C)=O
inactive: Potency [19] | Potency [2] | Potency [20] | activity change, positive = activation [9] -6.3% | Potency [15] | Potency [16] | Potency [17] | Potency [18]

ClC(Cl)=C(c1ccc(Cl)cc1)c1ccccc1Cl
inactive: Potency [10] | outcome [11] | outcome [12] | Potency [13] | outcome [14] | Potency [15] | Potency [16] | Potency [17] | Potency [18]

Cc1cc(C)c(C(=O)P(=O)(c2ccccc2)c2ccccc2)c(C)c1
inactive: Potency [2] | activity change, positive = activation [9] -54.9% | Potency [10] | outcome [11] | outcome [12] | Potency [13] | outcome [14] | Potency [15] | Potency [16] | Potency [17] | Potency [18]

CC1COC(Cn2cncn2)(c2ccc(Oc3ccc(Cl)cc3)cc2Cl)O1 (stereo not drawn)
inactive: Potency [2] | activity change, positive = activation [9] -64.8% | Potency [10] | outcome [11] | outcome [12] | Potency [13] | outcome [14] | Potency [15] | Potency [16] | Potency [17] | Potency [18]
active: Potency [19] 30.6 µM

CCCCC(CC)COC(=O)c1ccc(C(=O)OCC(CC)CCCC)cc1 (stereo not drawn)
inactive: Potency [19] | Potency [1] | Potency [2] | Potency [20] | activity change, positive = activation [9] 0.923% | Potency [15] | Potency [16] | Potency [17] | Potency [18]

CC(c1ccccc1)(c1ccc(O)cc1)c1ccc(O)cc1
inactive: activity change, positive = activation [9] -53.1% | Potency [10] | outcome [11] | outcome [12] | outcome [14] | Potency [15] | Potency [17] | Potency [18]

Cc1ccc2nc3sc(=O)sc3nc2c1
inactive: activity, negative = inhibition [2] 10.1% [at 19 µM] | activation (H2AX phosphorylation) [20] -0.108% [at 31.6 µM] | cytotoxicity [10] 0.753% [at 15.8 µM] | activity change, negative = inhibition [11] -12.7% [at 19 µM] | activity change [12] 2.66% [at 18.9 µM] | caspase activation [13] 0.305% [at 19 µM] | caspase-3/7 activation [14] -0.994% [at 19 µM] | activity, negative = inhibition [15] -0.0538% [at 23.6 µM] | activity change, negative = inhibition [16] 0% [at 23.6 µM] | activity change, negative = inhibition [17] 1.71% [at 23.8 µM] | activity change, negative = inhibition [18] -0.324% [at 23.6 µM]

Cc1cc(C(C)(C)c2ccc(O)c(C)c2)ccc1O
inactive: Potency [1] | Potency [20] | activity change, positive = activation [9] -66.8% | Potency [10] | outcome [11] | outcome [12] | outcome [14] | Potency [15] | Potency [16] | Potency [17] | Potency [18]
active: Potency [19] 65.3 µM | Potency [2] 58.2 µM

CCc1cccc(CC)c1N
inactive: Potency [19] | Potency [20] | Potency [15] | Potency [16] | Potency [17] | Potency [18]

N#Cc1cc([N+](=O)[O-])ccc1N
inactive: Potency [2] | Potency [20] | activity change, positive = activation [9] -2.3% | Potency [10] | outcome [11] | outcome [12] | Potency [13] | outcome [14] | Potency [15] | Potency [16] | Potency [17] | Potency [18]

Cc1ccc(N(SC(F)(Cl)Cl)S(=O)(=O)N(C)C)cc1
active: Potency [19] 3.86 µM | Potency [2] 13.7 µM | Potency [18] 71 µM
inactive: Potency [1] | Potency [20] | activity change, positive = activation [9] -74.2% | Potency [10] | outcome [11] | outcome [12] | Potency [13] | outcome [14] | Potency [15]

O=C(c1ccc(Cl)cc1)c1ccc(Cl)cc1
inactive: Potency [13] | Potency [15] | Potency [16] | Potency [17] | Potency [18]

CCCCC(CC)COC(=O)CCCCC(=O)OCC(CC)CCCC (stereo not drawn)
inactive: Potency [19] | Potency [1] | Potency [2] | Potency [13] | Potency [15] | Potency [16] | Potency [17] | Potency [18]

COCCOC(=O)c1ccccc1C(=O)OCCOC
inactive: Potency [19] | Potency [1] | Potency [2] | Potency [13] | Potency [15] | Potency [16] | Potency [17]

ClC1=C(Cl)[C@]2(Cl)[C@@H]3[C@@H](Cl)[C@H]4O[C@H]4[C@@H]3C1(Cl)C2(Cl)Cl
active: Potency [2] 68.6 µM
inactive: Potency [1] | activity change, positive = activation [9] -26.9% | Potency [10] | outcome [11] | outcome [12] | Potency [13] | outcome [14] | Potency [15] | Potency [16] | Potency [17] | Potency [18]

CCOC(=O)C(O)(c1ccc(Cl)cc1)c1ccc(Cl)cc1
inactive: Potency [10] | outcome [11] | outcome [12] | Potency [15] | Potency [16] | Potency [17] | Potency [18]
active: Potency [19] 4.37 µM and 30.6 µM | Potency [2] 30.9 µM and 30.6 µM | Potency [20] 90.7 µM and 89.8 µM

O=C(c1ccccc1)C(Cl)Cl
active: Potency [2] 24.3 µM
inactive: Potency [20] | activity change, positive = activation [9] -27.3% | Potency [10] | outcome [11] | outcome [12] | Potency [13] | outcome [14] | Potency [15] | Potency [16] | Potency [17] | Potency [18]

O=[N+]([O-])c1cc(C(F)(F)F)ccc1Cl
inactive: Potency [19] | activity change, positive = activation [9] -5.28% | Potency [15] | Potency [16] | Potency [17] | Potency [18]

O=S(=O)(C(Cl)(Cl)Cl)C(Cl)(Cl)Cl
inactive: activity change, positive = activation [9] -70.9% | Potency [10] | outcome [11] | outcome [12] | Potency [13] | outcome [14] | Potency [15] | Potency [16] | Potency [17] | Potency [18]
active: Potency [2] 9.69 µM

CC(C)(C)c1cc(C(C)(C)C)c(O)c(C(C)(C)C)c1
inactive: Potency [19] | Potency [1] | Potency [13] | Potency [15] | Potency [16] | Potency [17] | Potency [18]
active: Potency [20] 101 µM
